# DT40 TDP1 no CPT: qHTS for Inhibitors of human tyrosyl-DNA phosphodiesterase 1 (TDP1): qHTS in cells in absence of CPT | actives 15% (n = 420,000) | AID 686978, 2013 | DT40 Tdp1-/- hTDP1 cells, no CPT, ATP luminescence, 48 h | Potency, µM (titrated, usually from 46.2 µM), inactives show at the highest dose activity change, negative = growth inhibition, usual class: inhibitors; further: potency means the concentration at half of the fitted maximal effect; on the % scale 0 is the no-effect control and ±100 the full control effect; nearly all actives have a fitted effect of over 55% in size
#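 Luminescent ATP content (CellTiter-Glo) served as the growth readout. Knockout chicken DT40 cells expressing human TDP1 were exposed to compounds without camptothecin for a minimum 48 hr at 37 °C.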
# DT40 TDP1 CPT: qHTS for Inhibitors of human tyrosyl-DNA phosphodiesterase 1 (TDP1): qHTS in cells in presence of CPT; chicken DT40 Tdp1-/-;hTDP1 cells + 20 nM CPT, ATP luminescence, 48 h; Potency, µM (top dose mostly 46.2 µM), for inactives: top-dose activity change, negative = growth inhibition, actives largely listed as inhibitors; actives 12% (n = 420,000); AID 686979, 2013; further: potency means the concentration at half of the fitted maximal effect; on the % scale 0 is the no-effect control and ±100 the full control effect; nearly all actives have a fitted effect of over 55% in size
#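 Cell growth measured by CellTiter-Glo luminescence after a minimum 48 h, 37 C compound exposure with 20 nM CPT in Tdp1-knockout DT40 cells stably expressing hTDP1, seeded 400/well; qHTS titration format.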
# TDP1 block: qHTS Assay for Inhibitors of Tyrosyl-DNA Phosphodiesterase (TDP1) | recombinant TDP1, AlphaScreen DNA substrate cleavage | Potency, µM (titrated, usually from 130 µM), for the others: at the top dose activity change, negative = inhibition, actives largely listed as inhibitors | Tyrosyl-DNA phosphodiesterase 1 (Homo sapiens), Q9NUW8 | actives 0.28% (n = 350,000); further: potency means the concentration at half of the fitted maximal effect; on the % scale 0 is the no-effect control and ±100 the full control effect; nearly all actives have a fitted effect of over 40% in size
# Target sequence (Q9NUW8 whole entry, looked up): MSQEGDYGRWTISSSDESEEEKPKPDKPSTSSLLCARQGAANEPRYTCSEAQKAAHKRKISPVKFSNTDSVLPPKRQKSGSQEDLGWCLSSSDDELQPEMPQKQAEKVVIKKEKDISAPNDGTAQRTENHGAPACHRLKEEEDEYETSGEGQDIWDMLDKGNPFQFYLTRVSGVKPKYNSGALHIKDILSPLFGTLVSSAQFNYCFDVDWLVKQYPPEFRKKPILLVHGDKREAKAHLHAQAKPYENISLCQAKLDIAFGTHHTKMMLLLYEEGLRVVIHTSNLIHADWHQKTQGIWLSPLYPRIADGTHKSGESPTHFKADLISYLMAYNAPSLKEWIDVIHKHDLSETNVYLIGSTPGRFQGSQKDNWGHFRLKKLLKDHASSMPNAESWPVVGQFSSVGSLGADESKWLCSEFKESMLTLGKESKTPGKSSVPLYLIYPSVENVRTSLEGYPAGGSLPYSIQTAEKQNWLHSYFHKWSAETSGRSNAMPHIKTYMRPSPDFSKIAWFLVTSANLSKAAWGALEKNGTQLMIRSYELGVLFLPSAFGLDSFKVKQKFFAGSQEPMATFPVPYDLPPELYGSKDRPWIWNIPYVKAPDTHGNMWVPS
#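 Recombinant human Tdp1 (E. coli-expressed, 1 nM final) preincubated with compounds 15 min at room temperature, then 5'-biotin/3'-phosphotyrosine-FITC DNA substrate (15 nM final) added for 5 min. AlphaScreen beads (10 ug/ml final) added 10 min; cleavage lowers signal.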
# uPA generation: qHTS for Inhibitors of Cell Surface uPA Generation. cell surface uPA generation assay, qHTS. Potency, µM (series often up to 38.3 µM), for the others: at the highest dose activity change, negative = inhibition, usual class: inhibitors. actives 0.31% (n = 330,000). AID 540303, 2011; active means well fitted inhibition curve with a large enough effect; inconclusive means small, poorly fitted or top-dose-only effect; inactive means no such curve, though single readings can be large or run the other way; tested in mouse RAW 264.7 cells; further: potency means the concentration at half of the fitted maximal effect; on the % scale 0 is the no-effect control and ±100 the full control effect; nearly all actives have a fitted effect of over 55% in size
# miR-21 reporter: qHTS Assay for Modulators of miRNAs and/orActivators of miR-21 | HeLa miR-21 FLuc reporter, luciferase, 48 h | Potency, µM (top dose mostly 38.3 µM), for the others: top-dose activity change, positive = activation, hits mostly activators | 340,000 tested, under 10 active;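 further: % of control where 0% means no effect; miR-21 action dims this reporter so a rising signal means less miR-21 action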
#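 Using DMEM plus 10% FBS, HeLa miR-21-FLuc cells are incubated with test compounds (final up to about 40uM) for 48 hours; firefly luciferase signal is then imaged following reagent-mediated lysis.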
# The depositor's hits bear a star; ? = inconclusive; nt = not tested or not shown; [ ] = dose if it differs, or a comment. Most compounds without a hit are left out; they make up all but 16% or so of the library. Unless noted, the call rests on the fitted dose curve; in most records, active means well fitted curve in the direction sought with a large enough effect; inconclusive means small, poorly fitted or top-dose-only effect, or another doubt; inactive means no such curve, though single readings can be large; an effect the other way counts as inactive or inconclusive.
SMILES,DT40 TDP1 no CPT,DT40 TDP1 CPT,TDP1 block,uPA generation,miR-21 reporter
CCOC(=O)c1sc2nc(C)nc(NCCc3ccc(S(N)(=O)=O)cc3)c2c1C,-2%,-25%,4%,-1%,1%
CN(C)S(=O)(=O)c1cccc(NC(=O)/C=C/c2ccc(S(=O)(=O)N3CCOCC3)cc2)c1,18µM*,15µM*,3%,?,nt
O=C1NC(=Nc2ccccc2)S/C1=C/c1cccs1,?,-17%,?,?,-32%
O=c1[nH]c(SCc2ccc(F)cc2Cl)nc2ccccc12,21µM*,-42%,0%,-1%,-17%
CC(=O)Nc1ccc(NC(=O)c2ccc(Cl)c(S(=O)(=O)N3CCc4ccccc43)c2)cc1,4.6µM*,?,nt,-6%,nt
COc1ccc2c(c1)OC(C)(C)C(c1ccccc1)C2c1ccc(OCCN2CCCC2)cc1 (configuration not stated),27µM*,21µM*,nt,nt,nt
CN1CCN(S(=O)(=O)c2ccc(N3CCN(c4ccccc4Cl)CC3)nc2)CC1,15µM*,21µM*,1%,3%,nt
COc1cccc(C(c2c(NC(=O)c3ccco3)sc(C)c2C)N2CCOCC2)c1 (configuration not stated),?,?,4%,-14%,nt
CCOC(=O)C1(Cc2ccccc2C)CCCN(C(=O)c2ccnn2C)C1 (configuration not stated),?,-3%,nt,-1%,-10%
COc1ccc(-c2cc3nc(C4CCN(C(=O)OC(C)(C)C)CC4)c(C(=O)O)cn3n2)cc1,?,?,3%,nt,-27%
Cc1cc(Nc2ccc([N+](=O)[O-])cc2)c2ccccc2n1,18µM*,16µM*,3%,23%,-18%
COc1ccc(C(=O)Nc2ccc(N3CCN(C(=O)c4ccccc4C)CC3)cc2)cc1,8.2µM*,8.2µM*,-8%,7%,10%
O=[N+]([O-])c1ccc(NCc2ccccc2)nc1,-23%,-17%,3%,1%,-52%
Cc1ccc2cc(CN(C(=O)c3ccco3)c3cccc(C)c3C)c(=O)[nH]c2c1,?,-28%,1%,-2%,0%
C=CCN1CCN(C(=O)c2cc3c(s2)CCC(CC)C3)CC1 (configuration not stated),16µM*,?,3%,0%,-37%
COc1ccccc1OCCCOc1cccc(/C=C2\SC(=O)NC2=O)c1,?,?,nt,-3%,-4%
O=C(Nc1cc(S(=O)(=O)N2CCOCC2)ccc1N1CCCC1)c1ccccc1F,2%,2%,nt,nt,nt
CC(=O)c1cccc(Nc2cc(C)nc3nc(-c4ccccc4C)nn23)c1,?,?,5%,nt,-8%
CCN1C(=O)c2ccccc2S(=O)c2ccc(C(=O)N3CCN(c4cccc(Cl)c4)CC3)cc21 (configuration not stated),18µM*,?,0%,nt,16%
CCN(CC)C(=O)c1sc2nc(-c3ccccn3)[nH]c(=O)c2c1C,12µM*,23µM*,nt,-2%,nt
Cc1ccn2c(Nc3c(C)cccc3C)c(-c3ccsc3)nc2c1,23µM*,21µM*,10%,nt,8%
CC(C)Oc1cc(NC(=O)CS(=O)CC(=O)Nc2cccc(C(F)(F)F)c2)c(Cl)cc1Cl (configuration not stated),16µM*,21µM*,3%,-5%,9%
CCN(Cc1ccccc1)C(=O)c1cccc(S(=O)(=O)N2CCN(c3ccccc3)CC2)c1,21µM*,16µM*,-1%,-4%,nt
COc1ccc(C(=O)c2coc3ccc(O)c(CN4CCOCC4)c23)cc1,?,12µM*,0%,3%,4%
COc1cc(C(=O)OCC2CC(c3ccccc3)=NO2)cc(OC)c1OC (configuration not stated),?,-4%,8%,0%,-10%
